Source: the supplement of paper PMC10849652
About 7,900 targets were measured; listed, in parts, are those with a hit and a random draw of the rest. About 0.6% of all pairs of compound and target were hits. Unmarked numbers belong to inactive results.

Experiments:
Test in all cases: log2 fold change, soluble protein after heating vs DMSO (PISA); higher = thermal stabilisation; K562 cells, 10 uM, 30 min; active = over 0.2 and 3.5 SD of the protein, either way, in both replicates (recomputed)
[1] = compound: CS(=O)(=O)c1ccc(-c2cnc(N)c(C(=O)Nc3ccccc3)n2)cc1
Summary of the method: (§1)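 K562 cells (2×10^6 cells/mL) were treated with 10 μM compound for 30 min, and aliquots were heated for 3 min over 48°C-58°C. Pooled aliquots were extracted in PBS with 0.5% NP-40 at 4°C, and the supernatant after 21,000xg for 90 min was measured by TMTpro 16plex LC-MS/MS with channel sums equalised. Reported thermal stability, relative to control samples and from duplicates, is a log2 fold change.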

crizotinib = compound: C[C@@H](Oc1cc(-c2cnn(C3CCNCC3)c2)cnc1N)c1c(Cl)ccc(F)c1Cl [crizotinib]
Summary of the method: as §1

[2] = compound: C[C@@H]1COCCN1C2=NC(=NC(=C2)C3(CC3)S(=O)(=O)C)C4=C5C=CNC5=CC=C4
Summary of the method: as §1

[3] = compound: C[C@H](C1=CC=C(C=C1)C(=O)NC2=C3C=CNC3=NC=C2)N
Summary of the method: as §1

duvelisib = compound: C[C@H](Nc1ncnc2nc[nH]c12)c1cc2cccc(Cl)c2c(=O)n1-c1ccccc1 [duvelisib]
Summary of the method: as §1

gandotinib = compound: Cc1cc(Nc2cc(CN3CCOCC3)c3nc(C)c(Cc4ccc(Cl)cc4F)n3n2)n[nH]1 [gandotinib]
Summary of the method: as §1

tozasertib = compound: Cc1cc(Nc2cc(N3CCN(C)CC3)nc(Sc3ccc(NC(=O)C4CC4)cc3)n2)n[nH]1 [tozasertib]
Summary of the method: as §1

[4] = compound: Cc1cc(SCc2sc(-c3ccc(C(F)(F)F)cc3)nc2C)ccc1OCC(=O)O
Summary of the method: as §1

doramapimod = compound: Cc1ccc(-n2nc(C(C)(C)C)cc2NC(=O)Nc2ccc(OCCN3CCOCC3)c3ccccc23)cc1 [doramapimod]
Summary of the method: as §1

ispinesib = compound: Cc1ccc(C(=O)N(CCCN)[C@@H](c2nc3cc(Cl)ccc3c(=O)n2Cc2ccccc2)C(C)C)cc1 [ispinesib]
Summary of the method: as §1

bafetinib = compound: Cc1ccc(NC(=O)c2ccc(CN3CC[C@H](N(C)C)C3)c(C(F)(F)F)c2)cc1Nc1nccc(-c2cncnc2)n1 [bafetinib]
Summary of the method: as §1

[5] = compound: Cc1cccc(CC(=O)N2CCc3c2ccc(-c2cn(C)c4ncnc(N)c24)c3F)n1
Summary of the method: as §1

nilotinib = compound: Cc1cn(-c2cc(NC(=O)c3ccc(C)c(Nc4nccc(-c5cccnc5)n4)c3)cc(C(F)(F)F)c2)cn1 [nilotinib]
Summary of the method: as §1

[6] = compound: Cc1nc(Nc2n[nH]c3c2CN(C(=O)N[C@H](CN(C)C)c2ccccc2)C3(C)C)c2sccc2n1
Summary of the method: as §1

dasatinib = compound: Cc1nc(Nc2ncc(C(=O)Nc3c(C)cccc3Cl)s2)cc(N2CCN(CCO)CC2)n1 [dasatinib]
Summary of the method: as §1

[7] = compound: Cc1ncc(-c2ccnc(Nc3ccc(S(C)(=O)=O)cc3)n2)n1C(C)C
Summary of the method: as §1

[8] = compound: Cn1cc(-c2ccc3c(c2)CCN3C(=O)Cc2cccc(C(F)(F)F)c2)c2c(N)ncnc21
Summary of the method: as §1

[9] = compound: Cn1cc(-c2ccc3nnc(C(F)(F)c4ccc5ncccc5c4)n3n2)cn1
Summary of the method: as §1

tipifarnib = compound: Cn1cncc1[C@@](N)(c1ccc(Cl)cc1)c1ccc2c(c1)c(-c1cccc(Cl)c1)cc(=O)n2C [tipifarnib]
Summary of the method: as §1

mubritinib = compound: FC(F)(F)c1ccc(/C=C/c2nc(COc3ccc(CCCCn4ccnn4)cc3)co2)cc1 [mubritinib]
Summary of the method: as §1

Sequence of UniProt Q4L235 (Q4L235 whole entry, looked up): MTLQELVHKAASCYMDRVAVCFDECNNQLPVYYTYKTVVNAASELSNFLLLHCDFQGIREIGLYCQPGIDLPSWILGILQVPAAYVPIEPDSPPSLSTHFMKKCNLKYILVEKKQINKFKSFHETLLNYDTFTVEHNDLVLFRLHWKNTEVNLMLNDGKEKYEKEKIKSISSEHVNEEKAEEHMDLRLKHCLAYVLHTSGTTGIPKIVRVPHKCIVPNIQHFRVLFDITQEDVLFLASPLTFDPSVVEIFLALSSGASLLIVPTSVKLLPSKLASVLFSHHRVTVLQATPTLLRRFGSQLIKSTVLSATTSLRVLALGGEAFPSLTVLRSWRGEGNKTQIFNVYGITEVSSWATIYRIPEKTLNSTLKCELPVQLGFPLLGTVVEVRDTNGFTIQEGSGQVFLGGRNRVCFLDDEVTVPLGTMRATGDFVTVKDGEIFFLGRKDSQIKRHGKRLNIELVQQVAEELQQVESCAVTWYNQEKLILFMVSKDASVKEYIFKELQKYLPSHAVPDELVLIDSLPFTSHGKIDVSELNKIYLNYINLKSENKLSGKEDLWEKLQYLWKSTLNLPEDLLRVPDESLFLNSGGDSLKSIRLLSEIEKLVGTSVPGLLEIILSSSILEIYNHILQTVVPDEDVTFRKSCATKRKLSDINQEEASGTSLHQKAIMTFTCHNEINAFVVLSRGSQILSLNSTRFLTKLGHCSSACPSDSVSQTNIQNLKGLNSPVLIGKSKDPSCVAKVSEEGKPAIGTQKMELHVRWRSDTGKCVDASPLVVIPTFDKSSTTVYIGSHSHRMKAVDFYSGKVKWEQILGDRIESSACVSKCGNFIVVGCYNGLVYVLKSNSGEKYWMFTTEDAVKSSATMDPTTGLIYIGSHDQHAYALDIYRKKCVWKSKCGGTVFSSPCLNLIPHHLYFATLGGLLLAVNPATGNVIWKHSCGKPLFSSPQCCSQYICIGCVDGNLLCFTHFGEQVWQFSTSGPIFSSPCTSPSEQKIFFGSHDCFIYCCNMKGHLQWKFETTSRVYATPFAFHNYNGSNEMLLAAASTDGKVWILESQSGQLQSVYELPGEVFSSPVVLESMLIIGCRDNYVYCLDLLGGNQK
Sequence of UniProt Q99943 (Q99943 whole entry, looked up): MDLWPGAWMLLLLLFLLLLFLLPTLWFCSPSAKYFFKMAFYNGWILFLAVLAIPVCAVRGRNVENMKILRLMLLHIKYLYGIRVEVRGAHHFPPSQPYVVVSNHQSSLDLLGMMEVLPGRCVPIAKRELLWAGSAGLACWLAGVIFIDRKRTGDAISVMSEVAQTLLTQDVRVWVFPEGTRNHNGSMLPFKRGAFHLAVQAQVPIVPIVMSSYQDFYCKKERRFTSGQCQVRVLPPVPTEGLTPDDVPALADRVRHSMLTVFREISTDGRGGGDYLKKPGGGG
Sequence of UniProt Q86WA6 (Q86WA6 whole entry, looked up): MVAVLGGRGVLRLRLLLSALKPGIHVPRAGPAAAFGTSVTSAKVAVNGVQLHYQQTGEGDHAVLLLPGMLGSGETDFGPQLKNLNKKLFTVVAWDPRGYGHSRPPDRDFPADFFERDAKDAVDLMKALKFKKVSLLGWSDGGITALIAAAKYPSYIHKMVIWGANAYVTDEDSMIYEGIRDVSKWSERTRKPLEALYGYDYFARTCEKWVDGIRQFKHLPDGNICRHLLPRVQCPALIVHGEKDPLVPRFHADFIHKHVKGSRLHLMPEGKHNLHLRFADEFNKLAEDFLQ
Sequence of UniProt Q9NWB6 (Q9NWB6 whole entry, looked up): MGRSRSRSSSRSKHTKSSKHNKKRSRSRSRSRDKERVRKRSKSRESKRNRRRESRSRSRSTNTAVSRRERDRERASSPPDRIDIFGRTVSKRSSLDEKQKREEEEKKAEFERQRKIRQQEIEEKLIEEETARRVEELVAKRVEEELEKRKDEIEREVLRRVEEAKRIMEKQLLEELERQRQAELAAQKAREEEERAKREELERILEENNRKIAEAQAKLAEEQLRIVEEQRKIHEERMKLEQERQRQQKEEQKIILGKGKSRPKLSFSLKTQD
Sequence of UniProt Q06481 (Q06481 whole entry, looked up): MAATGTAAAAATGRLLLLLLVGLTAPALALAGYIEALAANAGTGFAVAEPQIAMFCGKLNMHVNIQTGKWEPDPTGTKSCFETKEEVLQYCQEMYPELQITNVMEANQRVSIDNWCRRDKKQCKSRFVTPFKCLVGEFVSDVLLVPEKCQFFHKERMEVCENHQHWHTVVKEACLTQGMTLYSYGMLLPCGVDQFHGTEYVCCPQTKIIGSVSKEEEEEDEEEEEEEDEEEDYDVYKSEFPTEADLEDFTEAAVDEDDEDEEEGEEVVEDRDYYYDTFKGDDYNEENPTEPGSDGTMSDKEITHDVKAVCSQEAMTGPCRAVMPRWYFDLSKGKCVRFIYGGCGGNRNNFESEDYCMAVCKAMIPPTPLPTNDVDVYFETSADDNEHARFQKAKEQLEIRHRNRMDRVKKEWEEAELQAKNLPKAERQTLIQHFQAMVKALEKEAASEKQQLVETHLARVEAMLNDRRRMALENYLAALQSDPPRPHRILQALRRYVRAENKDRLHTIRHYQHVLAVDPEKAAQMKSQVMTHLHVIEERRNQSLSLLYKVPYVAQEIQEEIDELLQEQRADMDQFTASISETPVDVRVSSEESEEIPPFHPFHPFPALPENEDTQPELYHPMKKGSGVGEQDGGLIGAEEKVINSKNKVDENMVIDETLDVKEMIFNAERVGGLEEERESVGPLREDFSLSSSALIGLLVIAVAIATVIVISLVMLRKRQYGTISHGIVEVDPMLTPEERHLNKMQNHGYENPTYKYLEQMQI
Sequence of UniProt Q9ULX6 (Q9ULX6 whole entry, looked up): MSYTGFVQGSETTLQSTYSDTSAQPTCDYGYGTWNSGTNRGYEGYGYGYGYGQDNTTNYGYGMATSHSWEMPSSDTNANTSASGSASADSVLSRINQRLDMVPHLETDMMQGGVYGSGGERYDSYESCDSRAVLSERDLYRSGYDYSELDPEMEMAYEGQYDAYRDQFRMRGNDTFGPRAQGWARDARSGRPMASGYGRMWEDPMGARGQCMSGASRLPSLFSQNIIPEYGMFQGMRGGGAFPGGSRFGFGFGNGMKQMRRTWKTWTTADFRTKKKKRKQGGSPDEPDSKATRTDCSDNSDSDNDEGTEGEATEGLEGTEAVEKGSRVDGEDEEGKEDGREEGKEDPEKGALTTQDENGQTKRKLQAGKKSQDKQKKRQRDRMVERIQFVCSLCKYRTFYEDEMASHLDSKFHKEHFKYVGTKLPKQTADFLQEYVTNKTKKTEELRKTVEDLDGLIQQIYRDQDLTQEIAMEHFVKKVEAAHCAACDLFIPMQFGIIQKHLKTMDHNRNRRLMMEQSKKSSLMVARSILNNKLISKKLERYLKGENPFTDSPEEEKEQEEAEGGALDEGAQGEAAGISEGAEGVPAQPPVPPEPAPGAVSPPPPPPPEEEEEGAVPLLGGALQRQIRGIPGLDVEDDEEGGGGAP
Sequence of UniProt Q9UKV5 (Q9UKV5 whole entry, looked up): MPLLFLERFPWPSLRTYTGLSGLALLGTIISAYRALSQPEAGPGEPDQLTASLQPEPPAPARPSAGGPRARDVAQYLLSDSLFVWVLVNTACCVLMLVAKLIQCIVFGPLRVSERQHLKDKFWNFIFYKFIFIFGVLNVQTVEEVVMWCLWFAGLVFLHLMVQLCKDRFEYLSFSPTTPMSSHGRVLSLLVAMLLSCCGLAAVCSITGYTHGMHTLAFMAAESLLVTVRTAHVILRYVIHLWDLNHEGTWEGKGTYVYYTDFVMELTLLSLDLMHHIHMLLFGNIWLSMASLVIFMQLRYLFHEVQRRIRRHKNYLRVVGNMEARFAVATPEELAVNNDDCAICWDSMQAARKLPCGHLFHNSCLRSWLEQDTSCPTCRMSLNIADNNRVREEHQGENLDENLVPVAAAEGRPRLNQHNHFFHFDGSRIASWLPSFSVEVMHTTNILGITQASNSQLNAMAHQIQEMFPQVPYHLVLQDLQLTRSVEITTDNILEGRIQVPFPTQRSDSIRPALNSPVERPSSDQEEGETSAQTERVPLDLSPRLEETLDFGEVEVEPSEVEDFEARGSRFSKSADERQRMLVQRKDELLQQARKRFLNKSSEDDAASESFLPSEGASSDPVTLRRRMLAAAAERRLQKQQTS
Sequence of UniProt O43823 (O43823 whole entry, looked up): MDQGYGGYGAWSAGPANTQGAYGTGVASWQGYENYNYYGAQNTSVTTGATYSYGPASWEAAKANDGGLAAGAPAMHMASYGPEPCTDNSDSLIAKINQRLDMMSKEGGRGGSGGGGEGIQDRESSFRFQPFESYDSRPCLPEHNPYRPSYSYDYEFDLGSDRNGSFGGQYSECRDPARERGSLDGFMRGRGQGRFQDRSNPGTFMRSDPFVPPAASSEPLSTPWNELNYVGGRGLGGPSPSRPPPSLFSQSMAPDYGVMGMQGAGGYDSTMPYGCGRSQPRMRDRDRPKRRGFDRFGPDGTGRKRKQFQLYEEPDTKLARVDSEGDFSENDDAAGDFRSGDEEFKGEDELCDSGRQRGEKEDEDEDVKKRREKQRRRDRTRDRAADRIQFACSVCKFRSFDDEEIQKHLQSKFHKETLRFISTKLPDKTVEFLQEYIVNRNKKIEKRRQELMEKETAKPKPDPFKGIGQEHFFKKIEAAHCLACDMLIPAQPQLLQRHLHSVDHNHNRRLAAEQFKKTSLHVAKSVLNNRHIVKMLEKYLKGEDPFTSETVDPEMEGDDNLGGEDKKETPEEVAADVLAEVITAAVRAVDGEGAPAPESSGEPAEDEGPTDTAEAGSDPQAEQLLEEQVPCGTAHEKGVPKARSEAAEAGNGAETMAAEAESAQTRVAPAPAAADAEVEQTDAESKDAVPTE
Sequence of UniProt P18085 (P18085 whole entry, looked up): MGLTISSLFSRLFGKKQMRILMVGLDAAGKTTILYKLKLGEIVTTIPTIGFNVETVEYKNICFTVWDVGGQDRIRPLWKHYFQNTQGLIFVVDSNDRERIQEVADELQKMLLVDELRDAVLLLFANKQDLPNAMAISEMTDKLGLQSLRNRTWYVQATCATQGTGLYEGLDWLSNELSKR

| Target | log2 fold change [1] | log2 fold change (crizotinib) | log2 fold change [2] | log2 fold change [3] | log2 fold change (duvelisib) | log2 fold change (gandotinib) | log2 fold change (tozasertib) | log2 fold change [4] | log2 fold change (doramapimod) | log2 fold change (ispinesib) | log2 fold change (bafetinib) | log2 fold change [5] | log2 fold change (nilotinib) | log2 fold change [6] | log2 fold change (dasatinib) | log2 fold change [7] | log2 fold change [8] | log2 fold change [9] | log2 fold change (tipifarnib) | log2 fold change (mubritinib) |
| --- | --- | --- | --- | --- | --- | --- | --- | --- | --- | --- | --- | --- | --- | --- | --- | --- | --- | --- | --- | --- |
| ARGLU1 (UniProt Q9NWB6) | -0.038 | -0.008 | -0.039 | -0.344 | -0.011 | 0.212 | 0.037 | -0.027 | 0.047 | 0.242 | 0.165 | -0.058 | 0.184 | -1.13 (active) | 0.146 | -0.027 | -0.046 | -0.031 | 0.043 | -0.057 |
| AGPAT1 (UniProt Q99943) | 0.017 | 0.187 | 0.043 | -0.018 | 0.041 | -0.106 | 0.012 | 0.014 | 0.019 | 0.096 | -0.036 | 0.012 | -0.035 | 0.016 | -0.033 | -0.063 | 0.033 | -0.006 | 0.027 | 0.014 |
| AIP (UniProt O00170) | 0.031 | 0.039 | 0.075 | -0.055 | 0.014 | -0.058 | 0.064 | 0.038 | -0.024 | 0.011 | 0.017 | 0.02 | -0.062 | -0.009 | -0.144 | 0.056 | 0.031 | 0.012 | -0.058 | 0.015 |
| BAIAP2 (UniProt Q9UQB8) | 0.023 | -0.115 | 0 | -0.039 | 0.014 | -0.053 | -0.061 | 0.08 | 0.086 | -0.057 | -0.009 | 0.032 | -0.061 | -0.05 | -0.066 | -0.038 | 0.03 | -0.032 | -0.035 | 0.06 |
| AKAP8L (UniProt Q9ULX6) | -0.036 | -0.049 | -0.066 | -0.1 | -0.03 | -0.007 | 0.039 | 0.092 | 0.047 | -0.102 | -0.078 | -0.039 | 0.044 | -0.02 | -0.161 | -0.052 | -0.036 | -0.14 | 0.039 | 0.003 |
| AMFR (UniProt Q9UKV5) | -0.008 | -0.04 | 0.018 | -0.034 | 0.028 | 0.012 | -0.029 | 0.071 | 0.057 | -0.331 (active) | -0.095 | 0.099 | -0.051 | -0.016 | -0.094 | 0.049 | 0.029 | -0.06 | 0.05 | -0.018 |
| BOP1 (UniProt Q14137) | -0.008 | 0.11 | -0.153 | 0.064 | -0.113 | 0.025 | 0.007 | 0.134 | -0.008 | -0.114 | 0.031 | -0.083 | -0.028 | -0.159 | 0.02 | -0.122 | -0.038 | -0.087 | 0.114 | -0.114 |
| AKAP8 (UniProt O43823) | 0.047 | -0.104 | 0.077 | 0.062 | 0.032 | -0.036 | 0.005 | 0.061 | 0.033 | -0.103 | -0.051 | -0.008 | -0.001 | -0.044 | -0.155 | -0.042 | -0.007 | -0.049 | 0.022 | 0.028 |
| ACSL4 (UniProt O60488) | 0.02 | -0.338 (active) | 0.07 | 0.099 | 0.045 | -0.089 | 0.032 | 0.151 | 0.01 | -0.311 (active) | -0.021 | -0.014 | -0.027 | -0.063 | -0.222 | 0.087 | 0.05 | 0.115 | -0.134 | -0.078 |
| BPHL (UniProt Q86WA6) | 0.02 | -0.036 | 0.008 | -0.059 | 0.024 | 0.05 | 0.192 | -0.01 | 0.004 | 0.01 | -0.005 | 0.002 | -0.032 | -0.034 | -0.032 | -0.021 | 0.082 | 0.009 | 0.032 | -0.008 |
| AASDH (UniProt Q4L235) | -0.04 | 0.07 | 0.142 | -0.058 | 0.01 | -0.066 | -0.017 | -0.034 | -0.161 | -0.236 | -0.065 | -0.008 | -0.079 | -0.149 | 0.063 | 0.173 | 0.045 | 0.024 | 0.058 | 0.144 |
| ARF4 (UniProt P18085) | 0.057 | 0.081 | 0.122 | -0.018 | 0.081 | -0.074 | -0.021 | 0.017 | -0.034 | 0.254 (active) | 0.113 | 0.01 | -0.056 | 0.015 | -0.053 | 0.088 | 0.052 | 0.038 | -0.061 | 0.02 |
| AGRN (UniProt O00468) | -0.078 | -0.01 | -0.073 | -0.021 | -0.162 | -0.012 | 0.026 | 0.24 | 0.062 | 0.009 | 0.006 | 0.001 | -0.034 | -0.035 | 0.355 | -0.086 | 0.03 | 0.162 | 0.165 | -0.079 |
| AHCYL1 (UniProt O43865) | 0.097 | 0.018 | 0.038 | 0.02 | -0.005 | 0.02 | 0.007 | -0.036 | -0.045 | -0.015 | -0.009 | -0.135 | 0.006 | 0.029 | 0.005 | 0.116 | 0.041 | 0.041 | -0.014 | -0.055 |
| APLP2 (UniProt Q06481) | 0 | 0.032 | -0.012 | -0.035 | 0.088 | 0.117 | 0.103 | -0.049 | 0.049 | 0.16 | 0.054 | -0.063 | 0.156 | -0.144 | 0.118 | 0.052 | -0.007 | -0.164 | -0.01 | -0.011 |
| AP2A1 (UniProt O95782) | -0.011 | -0.127 | -0.006 | -0.237 (active) | -0.015 | 0.01 | -0.126 | 0.02 | 0.039 | 0.081 | 0.052 | 0.024 | -0.008 | -0.008 | 0.045 | -0.079 | -0.007 | -0.066 | -0.051 | -0.011 |
